Measured values from PubChem BioAssay.
Calls of active or inactive are those of the source.

Columns and labels:
[1] = tested on: Wnt5a (protein binding on small-molecule microarray); assay: small molecules binding Wnt5a protein – biophysical, small-molecule microarray, 635/667 nm fluorescence, primary screen (AID 1142); details: 635 nm fluorescence, higher = more signal;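 note: fluorescence read at 667 nm with signal to noise per printed feature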
[2] = ATP-based viability of Huh7 replicon cells – cell-based, CellTiter-Glo luminescence, basal, 48 h, cytotoxicity control for HCV replication inhibitor project, primary screen (AID 1143); details: higher = more signal, called active from +8 up or from −8 down;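 note: Huh7 hepatoma cells carrying a hepatitis C replication reporter with no stimulus; test concentration not given here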
[3] = basal CRE-LacZ reporter activity in PC12 – cell-based, unstimulated, primary screen (AID 1145); details: no forskolin, luminescence, 4.5 h, higher = more signal, called active from +8 up or from −8 down
[4] = forskolin-driven CRE-LacZ activity in PC12 – cell-based, CRE-LacZ reporter, forskolin-stimulated, primary screen (AID 1146); details: luminescence, 4.5 h, higher = more signal, called active from +8 up or from −8 down;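 note: PC12 cells with 6xCRE LacZ reporter stimulated by forskolin 10 µM; beta-galactosidase reporter signal reflecting CREB driven transcription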
[5] = molecular target: Streptavidin (Streptomyces avidinii) (UniProt P22629); assay: compounds binding control protein streptavidin – biophysical, small-molecule microarray, 635/667 nm fluorescence, artefact control for SMM compound annotation, primary screen (AID 1147); details: higher = more signal;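 note: signal reflects streptavidin binding to arrayed compounds as a control protein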
[6] = probe aInhba binding on compound microarray – biochemical, small-molecule microarray, 635/667 nm fluorescence, primary screen (AID 1148); details: higher = more signal;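 note: score merges 667nm spot fluorescence with signal-to-noise for antibody binding to printed compounds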
Torsin-1A (Homo sapiens) [7] = molecular target: Torsin-1A (Homo sapiens) (UniProt O14656); assay: TOR1A wild-type binding on microarray – cell lysate, small-molecule microarray, lysate, 635/667 nm, primary screen (AID 1149); details: COS7 hTOR1A-WT lysate, 635 nm fluorescence, higher = more signal
Torsin-1A (Homo sapiens) [8] = molecular target: Torsin-1A (Homo sapiens) (UniProt O14656); assay: torsin A mutant lysate binding on microarrays – cell lysate, small-molecule microarray, COS7 lysate, 635/667 nm fluorescence, primary screen (AID 1150); details: COS7 hTOR1A mutant lysate, 635 nm fluorescence, higher = more signal;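 note: score pools 667 nm emission and signal to noise measuring lysate protein binding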
[9] = tested on: Sonic hedgehog protein (Shh); assay: Sonic hedgehog microarray binding compounds – biochemical, small-molecule microarray, 635/667 nm fluorescence, primary screen (AID 1151); details: 635 nm fluorescence, higher = more signal;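 note: Shh protein binding to compounds spotted on small-molecule microarray slides; score combines spot fluorescence intensity with signal-to-noise across triplicate slides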
[10] = optical density shifts of acrAB sulA E. coli – strain DRC41, OD650, 48 h, E. coli filamentation inducer project, primary screen (AID 1152); details: higher = more signal, called active from +8 up or from −8 down;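 note: E. coli MC1000 strain DRC41 lacking acrAB efflux pump and sulA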
[11] = probe aLefty1 binding on compound microarray – biochemical, small-molecule microarray, 635/667 nm fluorescence, primary screen (AID 1153); details: higher = more signal;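 note: score merges spot fluorescence with signal-to-noise ratio from the scanned slide images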
[12] = plasmodial surface anion channel blockers, osmotic lysis – cell-based, P. falciparum Indochina, OD700, 1 h, primary screen (AID 1154); details: P. falciparum Indochina infected RBC osmotic lysis, higher = more signal, called active from +8 up or from −8 down
[13] = plasmodial surface anion channel blockers, osmotic lysis – cell-based, P. falciparum Indochina, OD700, 2 h, primary screen (AID 1155);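 note: lysis reports solute entry through the parasite surface anion channel PSAC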; details: P. falciparum Indochina infected erythrocytes, higher = more signal, called active from +8 up or from −8 down
[14] = changes in parasitized red cell lysis, either direction – P. falciparum Indochina, OD700, 3 h, PSAC antagonist project, primary screen (AID 1156); details: P. falciparum-infected erythrocytes, osmotic lysis, higher = more signal, called active from +8 up or from −8 down
[15] = plasmodial surface anion channel blockers, osmotic lysis – cell-based, P. falciparum Indochina, OD700, 18 h, primary screen (AID 1157); details: P. falciparum Indochina infected erythrocytes, osmotic lysis OD700, 18 h; higher = more signal, called active from +8 up or from −8 down
[16] = S6 kinase pathway phospho-S6 level changes – cell-based, A549, cytoblot, luminescence, serum-stimulated, primary screen (AID 1158); details: 5 h, higher = more signal;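 note: serum-stimulated A549 lung adenocarcinoma cells; signal is phosphorylated S6 detected by cytoblot immunostaining with HRP secondary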
[17] = molecular target: NADPH oxidase 2 (Homo sapiens) (UniProt P04839); assay: compounds shifting NOX2 Amplex Red fluorescence – cell-based, HEK293-NOX2, PMA-stimulated, NOX inhibitor project, primary screen (AID 1159); details: 45 min, higher = more signal, called active from +8 up or from −8 down; note: test concentration not given here
[18] = molecular target: NADPH oxidase 4 (Homo sapiens) (UniProt Q9NPH5); assay: compounds shifting NOX4 Amplex Red fluorescence – cell-based, HEK293-NOX4, tetracycline-induced, NOX inhibitor project, primary screen (AID 1160); details: HEK293-NOX4, Amplex Red H2O2 fluorescence, 45 min; higher = more signal, called active from +8 up or from −8 down
[19] = molecular target: NADPH oxidase 5 (Homo sapiens) (UniProt Q96PH1); assay: compounds shifting NOX5 Amplex Red fluorescence – cell-based, HEK293-NOX5, NOX inhibitor project, primary screen (AID 1161); details: HEK293-NOX5, ionomycin, 45 min, higher = more signal
[20] = compound effects on lung adenocarcinoma cell viability – A549, calcein-AM fluorescence, 48 h, basal, profiling panel (AID 1162); details: higher = more signal; note: test concentration not given here

Streptavidin (Streptomyces avidinii), sequence (P22629 whole entry, looked up): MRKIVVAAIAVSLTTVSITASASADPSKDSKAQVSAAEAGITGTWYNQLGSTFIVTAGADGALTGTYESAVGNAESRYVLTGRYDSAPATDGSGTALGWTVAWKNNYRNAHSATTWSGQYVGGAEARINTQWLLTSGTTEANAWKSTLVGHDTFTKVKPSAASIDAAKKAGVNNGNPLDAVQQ
NADPH oxidase 2 (Homo sapiens), sequence (P04839 whole entry, looked up): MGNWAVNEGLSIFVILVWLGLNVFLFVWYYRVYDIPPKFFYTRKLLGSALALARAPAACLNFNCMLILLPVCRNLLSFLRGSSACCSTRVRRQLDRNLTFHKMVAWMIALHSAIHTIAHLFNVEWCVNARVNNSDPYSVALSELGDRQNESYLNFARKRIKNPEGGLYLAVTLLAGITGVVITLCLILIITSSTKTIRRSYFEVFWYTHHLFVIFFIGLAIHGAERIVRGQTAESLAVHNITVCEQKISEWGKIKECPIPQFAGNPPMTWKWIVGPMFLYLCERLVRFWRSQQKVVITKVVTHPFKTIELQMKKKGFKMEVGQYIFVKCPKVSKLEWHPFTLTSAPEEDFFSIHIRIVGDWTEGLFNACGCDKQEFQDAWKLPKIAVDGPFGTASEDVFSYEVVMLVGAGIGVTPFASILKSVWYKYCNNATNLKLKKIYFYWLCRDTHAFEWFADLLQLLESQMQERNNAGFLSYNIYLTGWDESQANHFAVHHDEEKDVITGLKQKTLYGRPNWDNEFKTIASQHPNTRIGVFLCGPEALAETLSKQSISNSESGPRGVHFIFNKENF
Torsin-1A (Homo sapiens), sequence (O14656 whole entry, looked up): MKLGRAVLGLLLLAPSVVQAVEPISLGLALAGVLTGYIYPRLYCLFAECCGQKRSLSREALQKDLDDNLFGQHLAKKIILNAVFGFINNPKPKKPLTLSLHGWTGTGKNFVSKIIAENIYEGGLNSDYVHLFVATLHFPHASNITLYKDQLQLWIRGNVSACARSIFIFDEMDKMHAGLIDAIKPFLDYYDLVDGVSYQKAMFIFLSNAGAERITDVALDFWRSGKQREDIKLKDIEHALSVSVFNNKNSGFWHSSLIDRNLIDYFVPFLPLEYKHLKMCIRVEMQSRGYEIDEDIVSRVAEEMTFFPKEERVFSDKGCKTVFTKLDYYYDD
NADPH oxidase 5 (Homo sapiens), sequence (Q96PH1 whole entry, looked up): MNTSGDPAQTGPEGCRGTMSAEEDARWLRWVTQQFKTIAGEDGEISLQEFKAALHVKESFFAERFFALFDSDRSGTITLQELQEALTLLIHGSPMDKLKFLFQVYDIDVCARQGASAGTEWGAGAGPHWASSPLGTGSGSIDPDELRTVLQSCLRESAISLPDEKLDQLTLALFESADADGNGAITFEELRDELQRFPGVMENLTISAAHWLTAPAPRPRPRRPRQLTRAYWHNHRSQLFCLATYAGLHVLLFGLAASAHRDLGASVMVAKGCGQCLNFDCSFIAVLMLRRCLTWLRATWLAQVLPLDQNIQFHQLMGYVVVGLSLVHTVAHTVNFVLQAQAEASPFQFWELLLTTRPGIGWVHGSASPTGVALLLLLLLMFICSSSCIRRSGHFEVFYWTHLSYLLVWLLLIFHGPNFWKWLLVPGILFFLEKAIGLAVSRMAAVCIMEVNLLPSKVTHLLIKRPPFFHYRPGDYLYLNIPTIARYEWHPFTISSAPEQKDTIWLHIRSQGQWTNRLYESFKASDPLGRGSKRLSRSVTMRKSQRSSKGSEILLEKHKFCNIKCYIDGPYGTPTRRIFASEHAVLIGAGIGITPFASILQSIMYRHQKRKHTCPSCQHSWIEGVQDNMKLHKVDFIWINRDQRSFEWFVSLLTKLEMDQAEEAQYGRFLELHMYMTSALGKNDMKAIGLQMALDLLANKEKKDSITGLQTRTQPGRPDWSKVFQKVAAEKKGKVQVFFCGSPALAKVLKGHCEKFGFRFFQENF
NADPH oxidase 4 (Homo sapiens), sequence (Q9NPH5 whole entry, looked up): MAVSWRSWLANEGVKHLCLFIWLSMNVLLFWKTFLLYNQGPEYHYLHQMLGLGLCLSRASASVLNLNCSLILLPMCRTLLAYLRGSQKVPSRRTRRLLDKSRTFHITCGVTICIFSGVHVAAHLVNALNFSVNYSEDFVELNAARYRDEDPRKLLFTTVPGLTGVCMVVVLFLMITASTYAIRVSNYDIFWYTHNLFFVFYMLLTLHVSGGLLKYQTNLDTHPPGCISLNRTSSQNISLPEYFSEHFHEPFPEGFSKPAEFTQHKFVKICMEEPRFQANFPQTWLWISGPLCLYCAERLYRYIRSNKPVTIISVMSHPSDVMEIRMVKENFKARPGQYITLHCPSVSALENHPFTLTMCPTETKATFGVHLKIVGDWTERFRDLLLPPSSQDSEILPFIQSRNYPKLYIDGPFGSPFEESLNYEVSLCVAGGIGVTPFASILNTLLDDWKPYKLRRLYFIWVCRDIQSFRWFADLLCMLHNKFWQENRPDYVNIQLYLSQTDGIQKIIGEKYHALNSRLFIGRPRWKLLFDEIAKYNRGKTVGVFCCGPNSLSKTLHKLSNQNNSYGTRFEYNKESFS

Row | SMILES | composite z-score [1] | z-score [2] | z-score [3] | z-score [4] | composite z-score [5] | composite z-score [6] | composite z-score (Torsin-1A (Homo sapiens) [7]) | composite z-score (Torsin-1A (Homo sapiens) [8]) | composite z-score [9] | z-score [10] | composite z-score [11] | z-score [12] | z-score [13] | z-score [14] | z-score [15] | z-score [16] | z-score [17] | z-score [18] | z-score [19] | z-score [20]
1 | COc1ccc([Si](C)(C)[C@H]2[C@H](CCO)O[C@@]3(C(=O)N(Cc4ccc(N5C(=O)c6cccc7cccc5c67)cc4)c4ccccc43)[C@@H]2C)cc1 | -0.158 | -6.16 (inactive) | 0.399 (inactive) | -1.05 (inactive) | 0.338 | -0.101 | -0.294 | -0.124 | -0.0681 | 1.19 (inactive) | -0.147 | 3.64 (inactive) | 2.29 (inactive) | -0.273 (inactive) | 1.23 (inactive) | 1.63 | 0.469 (inactive) | 0.821 (inactive) | 0.378 | -1.02
2 | CO[C@H]1O[C@H](CO)[C@@H](OC(=O)CCc2ccccc2)[C@@H]2OC(=O)[C@H](Cc3ccccc3)C/C=C/C[C@@H](Cc3ccccc3)C(=O)O[C@@H]12 | -0.221 | -3.09 (inactive) | -0.552 (inactive) | -1.18 (inactive) | -0.804 | -0.179 | 0.0387 | 0.0489 | -0.214 | 2.35 (inactive) | -0.243 | 6.07 (inactive) | 0.389 (inactive) | -1.06 (inactive) | -1.83 (inactive) | 0.939 | 1.59 (inactive) | 1.26 (inactive) | 0.751 | 1.38
3 | CCOC(=O)C[C@H]1[C@H](OC(=O)c2ccc(-c3ccccc3)cc2)[C@@H](NC(=O)c2ccccc2)c2cc(OCCCO)ccc2N1C(=O)c1ccccc1 | 0.15 | -2.94 (inactive) | 0.251 (inactive) | -0.843 (inactive) | 0.0439 | 0.105 | 0.217 | 0.792 | 0.082 | 2.36 (inactive) | 0.167 | 0.788 (inactive) | -0.846 (inactive) | -0.0889 (inactive) | -1.09 (inactive) | 1.58 | 2.09 (inactive) | 1.32 (inactive) | 3.5 | 0.769
4 | C=CCC(OC(C)=O)[C@@H]1[C@@H](N(Cc2cccc3ccccc23)C(=O)c2cccc3ccccc23)c2cc(OCCCO)ccc2N1C(=O)Cc1ccc(OC)cc1 (stereo not given in full) | -0.0589 | -3.55 (inactive) | 1.47 (inactive) | -0.876 (inactive) | 0.228 | -0.179 | -0.0507 | 0.274 | 0.234 | 2.86 (inactive) | 0.0945 | 2.59 (inactive) | -0.227 (inactive) | -0.0889 (inactive) | -0.618 (inactive) | 1.5 | 0.295 (inactive) | -0.783 (inactive) | 1.46 | 0.725
5 | C=CCN1C(=O)[C@@]2(O[C@@H](CCn3cc(CCO)nn3)[C@H]([Si](C)(C)c3ccc(OC)cc3)[C@H]2C)c2cc(NC(=O)c3ccc(OC)cc3)ccc21 | 0.315 | -2.79 (inactive) | 12.8 (active) | -2.29 (inactive) | 0.441 | 0.0497 | 0.558 | 0.437 | 1.4 | 0.596 (inactive) | 0.0789 | 12.1 (active) | 2.03 (inactive) | 1.1 (inactive) | 0.742 (inactive) | 0.157 | -0.282 (inactive) | 1.45 (inactive) | 0.367 | -0.0183
6 | C[N+](C)(C)CCCC[C@@H]1NC(=O)[C@@H]2C[C@H](C(=O)NCCCCCNC(=O)CS)[C@H](c3ccc(O)cc3)N2C1=O | 0.684 | -0.244 (inactive) | -0.398 (inactive) | -0.757 (inactive) | -0.101 | -0.128 | 0.348 | 0.305 | 1.42 | 1.18 (inactive) | -0.0536 | 0.453 (inactive) | -1.65 (inactive) | -4.23 (inactive) | -2.4 (inactive) | 1.4 | 0.621 (inactive) | 0.774 (inactive) | 2.12 | -0.215
7 | NC(=O)N1C(=O)C2C(C1=O)C1C=C(c3ccc(CO)cc3)C2C(C2CC2)N1Cc1cc2c(cc1Br)OCO2 (stereo not given) | 0.0262 | -1.15 (inactive) | 7.31 (inactive) | -1.34 (inactive) | 0.368 | 0.134 | 0.32 | 0.127 | 1.39 | 0.737 (inactive) | 0.0671 | 14.4 (active) | 0.537 (inactive) | -0.429 (inactive) | -1.43 (inactive) | 0.215 | 2.92 (inactive) | 1.48 (inactive) | -0.201 | 0.485
8 | COC(=O)C1=CC(c2ccc(CO)cc2)=CC(c2cccs2)N(C)C=C1C(=O)OC (stereo not given) | -0.246 | -3.59 (inactive) | -0.348 (inactive) | -0.534 (inactive) | 0.295 | -0.0471 | 0.503 | 0.634 | 0.335 | 2.46 (inactive) | 0.571 | 6.76 (inactive) | 0.0213 (inactive) | -0.64 (inactive) | -1.49 (inactive) | 1.67 | -1.48 (inactive) | -2.33 (inactive) | -1.44 | 0.126
9 | C=CC[C@]1(C(=O)N(C)C)N=C(c2ccc(OCCCO)cc2)O[C@H]1c1ccccc1CN=[N+]=[N-] | 0.508 | -1.79 (inactive) | 2.8 (inactive) | -1.16 (inactive) | 1.39 | 0.0388 | 0.581 | 1.1 | 0.0463 | 1.19 (inactive) | -0.237 | 11.8 (active) | 1.47 (inactive) | 2.63 (inactive) | 0.817 (inactive) | 0.434 | 1.23 (inactive) | 0.653 (inactive) | -1.25 | 0.937
